Assay outcomes (PubChem)
Sampled rows, rich in hits. Any-hit rate of the full collection: about 1.6%.
F-actin modifier = modifiers of F-actin cytoskeleton organization, primary screen, imaging, HUVEC, phalloidin staining, high-content imaging; HUVEC TNFa F-actin phalloidin imaging; inhibition, % at 2 µM; actives 0.18% (n = 91,000); AID 836, 2007;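 active = inhibition above the batch mean plus 3 SD and confirmed as a hit by visual image inspection, cut at about 30% in these data, passing the limit was not always enough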
S1P2 antag = human S1P2 receptor antagonists, primary screen, cell-based. cell-based S1P2 antagonist assay, inhibition at 5 uM. inhibition, % at 5 µM. actives 0.21% (n = 97,000). AID 736, 2007; in the data active = inhibition above about 45%;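 also: CRE beta-lactamase reporter cells expressing human S1P2 stimulated with S1P; 0% = agonist at EC80 alone and 100% = agonist plus reference antagonist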
Target sequence (O95136 whole entry, looked up): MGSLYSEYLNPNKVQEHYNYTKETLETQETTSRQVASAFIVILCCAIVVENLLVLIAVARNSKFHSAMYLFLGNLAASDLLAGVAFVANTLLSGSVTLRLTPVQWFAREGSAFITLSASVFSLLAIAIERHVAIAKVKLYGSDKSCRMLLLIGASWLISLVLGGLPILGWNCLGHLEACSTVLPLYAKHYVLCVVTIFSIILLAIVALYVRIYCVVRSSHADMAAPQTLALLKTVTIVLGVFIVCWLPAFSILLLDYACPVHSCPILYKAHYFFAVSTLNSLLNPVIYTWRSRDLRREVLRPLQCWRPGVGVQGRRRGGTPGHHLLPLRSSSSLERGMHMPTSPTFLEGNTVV
HUVEC tox TNFa = cytotoxicity in TNFa-stimulated HUVEC, primary screen, cytotoxicity control for VCAM1 expression modulator project, imaging, Hoechst nuclei count | HUVEC TNFalpha-stimulated, Hoechst cell count | cell count reduction, % at 2 µM | actives 0.17% (n = 93,000);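 active = cell count reduction exceeding the screen mean by over 5 SD, scaled to untreated wells per plate, cut at about 78% in these data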;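 also: cells counted after 24 h of TNF alpha exposure following the 1 h pretreatment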
S1P2 ag = S1P2 receptor agonists, primary screen, cell-based | S1P2-expressing cell line, agonist reporter read-out | activation, % at 4.5 µM | actives 0.46% (n = 97,000); in the data active = activation above about 16%;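 also: 0% = vehicle low control and 100% = maximal reference agonist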
E-sel TNF inh = E-selectin induction blockers in HUVEC – imaging, immunofluorescence, high content, primary screen; actives 0.71% (n = 120,000); HUVEC TNFa-induced E-selectin immunofluorescence; inhibition, % at 2 µM; AID 1246, 2008;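 active = inhibition above the batch mean plus 3 SD, and confirmed as a hit on visual image review, cut at about 43% in these data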;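 also: 0% = TNF-stimulated DMSO wells and 100% = unstimulated control wells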
VCAM1 TNFa inh = inhibitors of TNFa-induced VCAM1 expression, primary screen, imaging, HUVEC, TNFa stimulus, immunofluorescence; HUVEC TNFa-induced VCAM-1 immunofluorescence, high-content imaging; inhibition, % at 2 µM; actives 0.48% (n = 95,000);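 active = inhibition above the batch mean plus 3 SD, with images confirmed as a hit by eye, cut at about 37% in these data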;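 also: 0% = TNF-stimulated DMSO wells and 100% = unstimulated control wells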
The depositor's hits bear a star; x = no result given.

SMILES	F-actin modifier	S1P2 antag	HUVEC tox TNFa	S1P2 ag	E-sel TNF inh	VCAM1 TNFa inh
COc1ccc(-c2c/c(=N\c3nc(-c4ccccc4)c(C)s3)c3ccccc3o2)cc1O	18	-4	55	-9	1	51*
COc1ccc(C(=O)Nc2nc(-c3ccc([N+](=O)[O-])cc3)c(-c3ccc(OC)cc3)s2)cc1	x	x	x	x	-5	x
COc1ccc(OC)c(C2=Nn3c(nnc3C3CCCCC3)SC2)c1	15	-35	-5	2	16	-5
O=C(CCN1C(=O)c2ccccc2C1=O)C1=NN[C@@H]2C(=O)N(c3cccc(Cl)c3)C(=O)[C@H]12	x	x	x	x	-4	x
Nc1nonc1C(=O)NCCNCc1cc(Br)ccc1OCc1ccccc1F	-14	73*	3	-3	-12	1
CN(C)c1ccnc(NCc2ccccc2)c1C#N	8	3	-1	-3	-30	-20
Cc1nc2c(sc3nc4c(cc32)COC(C)(C)C4)c(=O)n1Cc1ccccc1	5	-7	-23	-4	15	5
Cc1cccc(N=c2oc3cc(O)ccc3cc2C(N)=O)c1	-30	-43	10	30*	-23	-3
CCOC(=O)c1ccc(NC(=O)CN2C(=O)CCC2=O)cc1	10	-14	3	1	25	18
CCNC(=O)COC(=O)c1sccc1C	x	x	x	x	-3	x
COc1cccc(OCCn2cc(C(=O)c3ccco3)c3ccccc32)c1	-13	-30	9	-2	-7	22
CCOc1ccccc1C(=O)N1CCN(c2cccc(Cl)c2)CC1	-5	-2	73	1	-14	84*
O=S(=O)(c1cccs1)N1CCN(CC(O)COC2CCCc3ccccc32)CC1 (stereo unspecified)	-23	-1	-2	-2	18	-3
Cc1ccc(N2C(=O)[C@@H]3C(C(=O)CCN4C(=O)c5ccccc5C4=O)=NN[C@@H]3C2=O)cc1	x	x	x	x	65*	x
COc1ccc(C2C3CCCCC3(O)CCN2C(=O)c2cccs2)cc1 (stereo unspecified)	x	x	x	x	7	x
O=C(NCCc1ccccc1)C(NS(=O)(=O)c1cccc2nsnc12)c1ccccc1 (stereo unspecified)	x	x	x	x	-8	x
O=c1cc(CO)oc(CN2CCN(c3ccccc3)CC2)c1O	-12	-12	86*	-4	2	16
COc1ccc(C(=O)C(CN2CCOCC2)c2ccccc2)cc1F (stereo unspecified)	16	7	x	-5	62*	x
Cc1cc(C)cc(NC(=O)CC2NCCNC2=O)c1 (stereo unspecified)	22	0	-29	-2	x	86*
COc1ccc(-c2nc3ccccn3c2NCc2ccc3c(c2)OCO3)cc1	3	-14	-6	-8	-7	-8
COc1ccc(Cl)cc1NC(=O)C(C)N(C)Cc1ccc(C(F)(F)F)cc1 (stereo unspecified)	x	x	x	x	-4	x
Fc1ccccc1N1CC(c2ccccc2)C(c2cccs2)=N1 (stereo unspecified)	5	-34	-25	23*	-22	1
Cc1sc2ncnc(NCC(C)(C)N3CCOCC3)c2c1C	2	64*	-8	-6	14	-2
O=C1CC(N(Cc2cccs2)C(=O)Nc2ccccc2)C(=O)N1c1ccc(Cl)cc1 (stereo unspecified)	x	x	x	x	70*	x
CCn1nc(NC(=O)c2ccccn2)c2cc3cccc(C)c3nc21	0	-33	-26	19*	-23	11
SMILES	F-actin modifier	S1P2 antag	HUVEC tox TNFa	S1P2 ag	E-sel TNF inh	VCAM1 TNFa inh
Cc1snc(SCC(=O)c2ccc(Cl)cc2)c1C#N	6	5	-13	-6	-40	-2
Cc1ccc(C)c(NC(=O)CSc2nnc([C@@H](N)Cc3ccccc3)o2)c1	4	23	1	-4	62*	3
CCc1ccc2oc(-c3cc(N)ccc3O)nc2c1	-6	1	0	-2	36	39*
CCN1C(=O)c2cccc3c(S(=O)(=O)Nc4c(C)n(C)n(-c5ccccc5)c4=O)ccc1c23	6	-16	-5	-6	-15	-6
CC(CSc1nc2ccccc2s1)Cn1c(N2CCCC2)nc2c1c(=O)[nH]c(=O)n2C (stereo unspecified)	-11	-22	-12	30*	x	-6
Nc1c(C(=O)OCC2CCCO2)c2nc3ccccc3nc2n1C1CCCC1 (stereo unspecified)	x	12	x	0	x	x
O=C(/C=C/c1ccc(F)cc1)NC(=S)Nc1ccccc1C(=O)NC1CCCCC1	x	2	25	-7	54*	-14
COc1ccc(C(=O)NCC(=O)OCC(=O)N2N=C(c3ccc(Cl)cc3)CC2c2ccco2)cc1OC (stereo unspecified)	x	x	x	x	-3	x
C=CCn1c(SCc2ccc(C(=O)OC)cc2)nnc1-c1sc(N)nc1C	x	x	x	x	4	x
COc1ccc(Br)cc1C1N2CC3(C)CN1CC(C)(C2)C3=O (stereo unspecified)	11	0	-2	-5	10	-6
Nc1nonc1C(=O)NCCNCc1ccccc1OCc1ccccc1F	18	2	-12	-2	-13	-1
CCN(CC)CCN(CC(=O)N(C1CCCCC1)C1CCCCC1)C(=O)c1ccco1	x	x	x	x	5	x
Cc1cc(/C=N/n2cnnc2)c(C)n1-c1ccccc1	-1	11	-20	-6	11	0
O=c1ncn(-c2ccccc2F)c2ncccc12	-3	-2	-2	-7	67*	5
O=C(Nc1cc2ccccc2oc1=O)c1ccccc1	x	x	x	x	72*	x
O=C(CSc1ncn(-c2ccccc2)n1)Nc1ccc2c(c1)OCO2	x	x	x	x	20	x
COc1ccccc1C(=O)NCCN1CCN(C(=O)c2ccccc2OC)CC1	18	-5	41	-2	100*	13
O=C(Oc1coc(CSc2nnc(NC(=O)c3cccs3)s2)cc1=O)c1ccccc1	x	x	x	x	-21	x
CNc1c([N+](=O)[O-])cnn1-c1ccc(Cl)cc1	50*	-3	-12	-5	-36	7
CCOc1ccc(NC(=O)CSc2nnc(C)n2CCCOC)cc1	12	19	-45	-4	44	18
O=C(N/N=C/C(Br)=C/c1ccccc1)c1cc(-c2ccco2)[nH]n1	x	x	x	x	-38	x
Cc1ccccc1Cn1nc(C)c(NC(=O)c2cc(-c3cccs3)on2)c1C	7	17	80*	-8	x	91*
CCCN(CC(=O)Nc1ccc(Cl)cc1Cl)Cc1cc(=O)n2ccsc2n1	x	x	x	x	-14	x
Cn1c(CCNC(=O)c2ccco2)nc2cc(NC(=O)C3CCCCC3)ccc21	2	-2	0	-4	-31	-3
COc1cc(C(=O)N2CCN(c3cccc(C)c3C)CC2)cc(OC)c1OC	5	-4	34	-12	x	-9
COc1ccc(CNC(=O)CSc2nc3c(c(=O)n(C)c(=O)n3C)n2C)cc1	18	-8	-12	-2	16	13
O=C1CC(c2ccccc2)SC(N(c2ccccc2)c2ccccc2)=N1 (stereo unspecified)	x	x	x	x	62*	x
CC(C)(C)NC(=O)CSC(=Nc1ccc(F)cc1)NC#N	10	-4	-24	24*	x	14
